In the supplement of paper PMC10849652:
Targets with a hit are over-represented here; the source holds about 7,900 in all. About 0.6% of all pairs of compound and target were hits. A number with no mark means an inactive call.

Assays:
Test in all cases: log2 fold change, soluble protein after heating vs DMSO (PISA); higher = thermal stabilisation; K562 cells, 10 uM, 30 min; active = over 0.2 and 3.5 SD of the protein, either way, in both replicates (recomputed)
[1] = compound: CC[C@@H]1C(=O)N(C)c2cnc(Nc3ccc(C(=O)NC4CCN(C)CC4)cc3OC)nc2N1C1CCCC1
Method in brief: (§1)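 Quantification of soluble protein used TMTpro 16plex LC-MS/MS, with channel sums equalised. Samples were the supernatant after 21,000xg for 90 min of pooled aliquots from K562 cells (2×10^6 cells/mL) treated with 10 μM compound for 30 min, heated for 3 min over 48°C-58°C, and extracted in PBS with 0.5% NP-40 at 4°C. Values, from duplicates, describe thermal stability against control samples on a log2 fold-change scale.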

volasertib = compound: CC[C@@H]1C(=O)N(C)c2cnc(Nc3ccc(C(=O)N[C@H]4CC[C@H](N5CCN(CC6CC6)CC5)CC4)cc3OC)nc2N1C(C)C [volasertib]
Method in brief: as §1

[2] = compound: CC[C@H](C)N1C=C(C2=C(C=C(C=C21)C3=CN=C(C=C3)N4CCNCC4)C(=O)NCC5=C(C=C(NC5=O)C)C)C
Method in brief: as §1

epoxomicin = compound: CC[C@H](C)[C@@H](C(=O)N[C@@H]([C@@H](C)O)C(=O)N[C@@H](CC(C)C)C(=O)[C@]1(CO1)C)NC(=O)[C@H]([C@@H](C)CC)N(C)C(=O)C [epoxomicin]
Method in brief: as §1

[3] = compound: CCn1c(C(=O)N(C2CC2)C2CC2)cc2c3c(ncn3C)c(Nc3cc(C)n(C)n3)nc21
Method in brief: as §1

[4] = compound: CCn1cc(-c2ccnc3[nH]c(-c4cccc(CN(C)C)c4)cc23)c(-c2ccc(NC(=O)N(C)C)cc2)n1
Method in brief: as §1

[5] = compound: CN(C)CC(=O)Nc1ccc2[nH]c(=O)c3ccccc3c2c1
Method in brief: as §1

rosiglitazone = compound: CN(CCOC1=CC=C(C=C1)C[C@H]2C(=O)NC(=O)S2)C3=CC=CC=N3 (racemic) [rosiglitazone]
Method in brief: as §1

[6] = compound: CN1C2=C(C3=C1C(=O)N(N=C3)CC4=CC(=CC=C4)N)SC(=C2)S(=O)C
Method in brief: as §1

[7] = compound: CN1CCC(CNc2ccc3ncc(-c4cccc(OC(F)(F)F)c4)n3n2)CC1
Method in brief: as §1

saracatinib = compound: CN1CCN(CCOc2cc(OC3CCOCC3)c3c(Nc4c(Cl)ccc5c4OCO5)ncnc3c2)CC1 [saracatinib]
Method in brief: as §1

sotrastaurin = compound: CN1CCN(c2nc(C3=C(c4c[nH]c5ccccc45)C(=O)NC3=O)c3ccccc3n2)CC1 [sotrastaurin]
Method in brief: as §1

alvocidib = compound: CN1CC[C@H](c2c(O)cc(O)c3c(=O)cc(-c4ccccc4Cl)oc23)[C@H](O)C1 [alvocidib]
Method in brief: as §1

Tubastatin A = compound: CN1CCc2c(c3ccccc3n2Cc2ccc(C(=O)NO)cc2)C1 [Tubastatin A]
Method in brief: as §1

[8] = compound: CNC(=O)C1=CC=CC=C1NC2=NC(=NC=C2Cl)NC3=C(C=C(C=C3)N4CCOCC4)OC
Method in brief: as §1

defactinib = compound: CNC(=O)c1ccc(Nc2ncc(C(F)(F)F)c(NCc3nccnc3N(C)S(C)(=O)=O)n2)cc1 [defactinib]
Method in brief: as §1

rucaparib = compound: CNCc1ccc(-c2[nH]c3cc(F)cc4c3c2CCNC4=O)cc1 [rucaparib]
Method in brief: as §1

[9] = compound: CNc1nc(-c2ccc3c(N)n[nH]c3c2)cc(N2C[C@@H](C(=O)NC3CCCCC3)CC[C@H]2C)n1
Method in brief: as §1

encorafenib = compound: COC(=O)N[C@@H](C)CNc1nccc(-c2cn(C(C)C)nc2-c2cc(Cl)cc(NS(C)(=O)=O)c2F)n1 [encorafenib]
Method in brief: as §1

[10] = compound: COC(=O)[C@H](CCSC)NC(=O)C1=C(C=C(C=C1)NC[C@H](CS)N)C2=CC=CC=C2
Method in brief: as §1

Chain of UniProt Q9Y485 (Q9Y485 whole entry, looked up): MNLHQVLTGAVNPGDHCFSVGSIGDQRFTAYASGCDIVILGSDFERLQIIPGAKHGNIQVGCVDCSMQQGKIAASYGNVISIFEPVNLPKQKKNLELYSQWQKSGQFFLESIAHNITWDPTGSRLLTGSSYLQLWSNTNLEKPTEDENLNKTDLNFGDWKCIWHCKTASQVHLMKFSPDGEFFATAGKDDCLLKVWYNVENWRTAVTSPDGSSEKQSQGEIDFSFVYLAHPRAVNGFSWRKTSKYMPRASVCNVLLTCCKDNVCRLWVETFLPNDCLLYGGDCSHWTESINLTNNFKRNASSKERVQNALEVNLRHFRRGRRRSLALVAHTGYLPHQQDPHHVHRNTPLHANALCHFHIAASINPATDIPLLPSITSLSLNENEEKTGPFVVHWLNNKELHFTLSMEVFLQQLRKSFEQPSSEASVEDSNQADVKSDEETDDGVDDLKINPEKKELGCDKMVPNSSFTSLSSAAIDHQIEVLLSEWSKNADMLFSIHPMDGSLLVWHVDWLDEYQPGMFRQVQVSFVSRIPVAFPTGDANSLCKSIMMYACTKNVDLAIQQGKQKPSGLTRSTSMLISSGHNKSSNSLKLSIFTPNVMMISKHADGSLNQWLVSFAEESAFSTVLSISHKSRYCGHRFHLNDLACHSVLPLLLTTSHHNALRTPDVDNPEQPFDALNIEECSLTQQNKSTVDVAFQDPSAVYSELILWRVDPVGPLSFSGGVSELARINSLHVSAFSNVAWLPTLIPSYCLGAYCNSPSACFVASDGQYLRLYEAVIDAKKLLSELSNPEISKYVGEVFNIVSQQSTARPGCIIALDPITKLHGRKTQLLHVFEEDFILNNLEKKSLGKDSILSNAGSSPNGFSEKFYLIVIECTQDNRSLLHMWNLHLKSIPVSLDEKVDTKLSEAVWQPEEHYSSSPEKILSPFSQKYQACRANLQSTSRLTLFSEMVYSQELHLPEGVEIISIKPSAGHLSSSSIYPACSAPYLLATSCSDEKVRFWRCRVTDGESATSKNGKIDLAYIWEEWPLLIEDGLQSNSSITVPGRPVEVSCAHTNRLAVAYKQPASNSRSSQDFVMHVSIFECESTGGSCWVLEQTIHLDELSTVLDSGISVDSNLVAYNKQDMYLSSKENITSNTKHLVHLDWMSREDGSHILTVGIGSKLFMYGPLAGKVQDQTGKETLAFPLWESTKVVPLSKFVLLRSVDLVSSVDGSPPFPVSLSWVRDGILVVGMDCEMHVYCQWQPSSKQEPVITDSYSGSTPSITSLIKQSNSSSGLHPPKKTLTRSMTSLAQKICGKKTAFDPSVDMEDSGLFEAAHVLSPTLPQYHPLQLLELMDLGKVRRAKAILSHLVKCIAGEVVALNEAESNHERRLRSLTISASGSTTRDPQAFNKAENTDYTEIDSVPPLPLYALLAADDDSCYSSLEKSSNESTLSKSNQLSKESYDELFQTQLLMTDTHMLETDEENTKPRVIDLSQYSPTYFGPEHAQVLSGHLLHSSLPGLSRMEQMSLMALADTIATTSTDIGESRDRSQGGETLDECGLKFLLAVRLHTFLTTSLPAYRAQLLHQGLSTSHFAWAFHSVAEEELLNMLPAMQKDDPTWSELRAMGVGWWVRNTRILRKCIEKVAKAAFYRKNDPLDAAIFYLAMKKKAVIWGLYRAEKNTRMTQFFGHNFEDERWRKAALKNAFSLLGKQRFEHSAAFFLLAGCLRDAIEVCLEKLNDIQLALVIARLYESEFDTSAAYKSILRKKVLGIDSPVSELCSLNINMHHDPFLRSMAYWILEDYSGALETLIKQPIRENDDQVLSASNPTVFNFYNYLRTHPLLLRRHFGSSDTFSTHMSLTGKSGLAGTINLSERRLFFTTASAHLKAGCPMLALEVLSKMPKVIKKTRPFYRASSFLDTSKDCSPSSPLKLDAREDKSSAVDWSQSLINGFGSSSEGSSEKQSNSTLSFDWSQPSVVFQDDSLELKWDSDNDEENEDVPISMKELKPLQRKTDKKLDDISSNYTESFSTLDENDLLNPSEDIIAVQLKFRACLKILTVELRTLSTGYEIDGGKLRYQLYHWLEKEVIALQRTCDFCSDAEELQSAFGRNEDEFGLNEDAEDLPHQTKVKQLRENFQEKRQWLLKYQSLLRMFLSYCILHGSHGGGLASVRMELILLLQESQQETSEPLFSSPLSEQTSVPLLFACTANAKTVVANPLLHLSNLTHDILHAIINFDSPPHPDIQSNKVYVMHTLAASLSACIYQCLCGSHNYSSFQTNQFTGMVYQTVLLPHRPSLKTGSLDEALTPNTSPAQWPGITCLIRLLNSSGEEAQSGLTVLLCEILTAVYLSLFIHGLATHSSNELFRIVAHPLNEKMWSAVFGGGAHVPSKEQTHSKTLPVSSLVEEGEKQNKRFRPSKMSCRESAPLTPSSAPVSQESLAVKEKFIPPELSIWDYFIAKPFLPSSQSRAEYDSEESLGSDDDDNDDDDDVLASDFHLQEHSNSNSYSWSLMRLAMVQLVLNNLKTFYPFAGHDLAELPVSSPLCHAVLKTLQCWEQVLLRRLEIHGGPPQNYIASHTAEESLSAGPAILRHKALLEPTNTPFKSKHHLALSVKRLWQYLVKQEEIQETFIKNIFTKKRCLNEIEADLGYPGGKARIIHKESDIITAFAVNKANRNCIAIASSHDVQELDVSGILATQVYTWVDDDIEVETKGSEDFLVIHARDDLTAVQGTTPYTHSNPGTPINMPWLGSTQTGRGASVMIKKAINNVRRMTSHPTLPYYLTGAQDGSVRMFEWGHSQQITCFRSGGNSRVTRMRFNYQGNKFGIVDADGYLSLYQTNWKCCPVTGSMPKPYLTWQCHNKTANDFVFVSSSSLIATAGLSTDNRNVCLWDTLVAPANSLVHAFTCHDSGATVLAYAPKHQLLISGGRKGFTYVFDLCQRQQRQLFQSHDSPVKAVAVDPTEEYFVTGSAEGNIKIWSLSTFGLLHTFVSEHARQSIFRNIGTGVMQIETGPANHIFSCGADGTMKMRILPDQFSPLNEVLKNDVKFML
Chain of UniProt P24534 (P24534 whole entry, looked up): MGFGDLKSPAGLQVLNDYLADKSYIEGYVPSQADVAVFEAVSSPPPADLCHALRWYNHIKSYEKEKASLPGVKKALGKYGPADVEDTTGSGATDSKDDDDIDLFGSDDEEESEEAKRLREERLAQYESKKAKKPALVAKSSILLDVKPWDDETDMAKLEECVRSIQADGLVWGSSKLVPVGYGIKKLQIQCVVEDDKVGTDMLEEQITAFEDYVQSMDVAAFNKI
Chain of UniProt Q96G46 (Q96G46 whole entry, looked up): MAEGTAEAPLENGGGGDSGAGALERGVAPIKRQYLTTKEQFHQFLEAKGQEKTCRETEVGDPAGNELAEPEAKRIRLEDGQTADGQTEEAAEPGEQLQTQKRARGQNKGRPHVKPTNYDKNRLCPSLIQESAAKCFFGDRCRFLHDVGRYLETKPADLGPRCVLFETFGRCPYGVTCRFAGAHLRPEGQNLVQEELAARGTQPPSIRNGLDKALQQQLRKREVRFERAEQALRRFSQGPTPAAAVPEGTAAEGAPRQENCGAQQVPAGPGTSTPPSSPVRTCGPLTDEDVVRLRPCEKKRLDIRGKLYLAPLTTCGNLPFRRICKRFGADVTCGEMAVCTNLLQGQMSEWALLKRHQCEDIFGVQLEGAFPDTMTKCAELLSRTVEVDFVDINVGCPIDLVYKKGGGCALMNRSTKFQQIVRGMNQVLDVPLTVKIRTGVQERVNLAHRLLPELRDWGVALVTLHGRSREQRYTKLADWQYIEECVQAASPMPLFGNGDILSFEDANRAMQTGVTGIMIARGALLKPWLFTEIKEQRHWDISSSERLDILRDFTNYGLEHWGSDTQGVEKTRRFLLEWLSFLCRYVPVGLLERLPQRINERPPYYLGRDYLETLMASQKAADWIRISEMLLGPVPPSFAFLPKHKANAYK
Chain of UniProt Q9NVR5 (Q9NVR5 whole entry, looked up): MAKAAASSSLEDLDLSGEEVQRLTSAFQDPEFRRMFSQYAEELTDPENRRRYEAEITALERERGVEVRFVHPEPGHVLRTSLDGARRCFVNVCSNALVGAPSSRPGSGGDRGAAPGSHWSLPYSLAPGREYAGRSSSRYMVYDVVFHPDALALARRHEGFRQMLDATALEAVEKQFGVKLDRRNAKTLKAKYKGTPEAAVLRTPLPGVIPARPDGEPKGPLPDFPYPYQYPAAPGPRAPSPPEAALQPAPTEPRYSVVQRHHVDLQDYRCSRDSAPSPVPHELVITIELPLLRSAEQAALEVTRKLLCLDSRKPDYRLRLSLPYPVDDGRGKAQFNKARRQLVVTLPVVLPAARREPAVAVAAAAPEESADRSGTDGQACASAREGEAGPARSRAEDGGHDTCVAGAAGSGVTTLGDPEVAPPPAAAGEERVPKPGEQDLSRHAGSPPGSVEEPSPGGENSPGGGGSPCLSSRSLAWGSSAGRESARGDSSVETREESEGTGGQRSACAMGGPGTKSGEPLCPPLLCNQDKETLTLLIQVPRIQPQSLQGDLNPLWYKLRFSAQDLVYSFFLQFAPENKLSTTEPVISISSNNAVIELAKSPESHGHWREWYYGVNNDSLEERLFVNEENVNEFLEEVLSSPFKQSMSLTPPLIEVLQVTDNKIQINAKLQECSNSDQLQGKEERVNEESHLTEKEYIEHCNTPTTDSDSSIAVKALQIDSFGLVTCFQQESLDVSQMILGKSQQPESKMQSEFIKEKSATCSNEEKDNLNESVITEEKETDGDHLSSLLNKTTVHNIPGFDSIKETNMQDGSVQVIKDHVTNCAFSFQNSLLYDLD
Chain of UniProt O75477 (O75477 whole entry, looked up): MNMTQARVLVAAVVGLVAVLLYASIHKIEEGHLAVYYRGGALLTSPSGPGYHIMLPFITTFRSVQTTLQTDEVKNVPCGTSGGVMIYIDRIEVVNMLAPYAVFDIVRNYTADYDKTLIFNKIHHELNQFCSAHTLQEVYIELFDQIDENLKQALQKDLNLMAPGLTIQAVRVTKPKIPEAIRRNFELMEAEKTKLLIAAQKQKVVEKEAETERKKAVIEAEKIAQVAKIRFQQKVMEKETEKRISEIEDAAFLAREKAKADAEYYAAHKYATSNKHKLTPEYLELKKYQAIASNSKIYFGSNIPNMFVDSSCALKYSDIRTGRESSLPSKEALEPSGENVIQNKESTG

Row | Target | log2 fold change [1] | log2 fold change (volasertib) | log2 fold change [2] | log2 fold change (epoxomicin) | log2 fold change [3] | log2 fold change [4] | log2 fold change [5] | log2 fold change (rosiglitazone) | log2 fold change [6] | log2 fold change [7] | log2 fold change (saracatinib) | log2 fold change (sotrastaurin) | log2 fold change (alvocidib) | log2 fold change (Tubastatin A) | log2 fold change [8] | log2 fold change (defactinib) | log2 fold change (rucaparib) | log2 fold change [9] | log2 fold change (encorafenib) | log2 fold change [10]
1 | ELOVL5 isoform 2 (UniProt Q9NYP7) | -0.227 | -0.164 | 0.026 | -0.034 | 0.049 | -0.206 | 0.021 | 0.122 | -0.044 | -0.691 (active) | -0.037 | -0.084 | -0.021 | -0.085 | -0.032 | -0.016 | -0.026 | -0.135 | 0.132 | -0.048
2 | DDX4 (UniProt Q9NQI0) | 0.139 | -0.006 | 0.067 | -0.113 | -0.223 | 0.047 | -0.414 | 0.097 | 0.025 | -0.844 | -0.342 | 0.209 | 0.206 | 0.102 | -0.097 | 0.11 | 0.543 | -0.095 | 0.121 | 0.067
3 | EEF1B2 (UniProt P24534) | -0.171 | -0.343 (active) | 0.056 | -0.034 | -0.015 | 0.007 | 0.016 | 0.008 | 0.03 | -0.065 | -0.091 | -0.061 | -0.009 | 0.017 | 0.06 | -0.064 | 0.041 | -0.013 | 0.07 | -0.046
4 | DUS3L (UniProt Q96G46) | -0.162 | -0.331 (active) | 0.017 | 0.087 | 0.004 | 0.02 | 0.028 | 0.007 | 0.021 | -0.04 | 0.02 | -0.155 | -0.037 | -0.028 | 0.022 | -0.148 | 0.204 | -0.033 | 0.016 | 0.003
5 | DMXL1 (UniProt Q9Y485) | -0.119 | -0.241 | 0.029 | 0.026 | -0.044 | 0.072 | 0.012 | -0.032 | 0.01 | -0.276 (active) | 0.014 | 0.001 | -0.068 | -0.011 | -0.065 | -0.035 | 0.076 | -0.017 | 0.043 | -0.047
6 | DNAAF2 (UniProt Q9NVR5) | 0.11 | -0.113 | -0.031 | -0.012 | 0.029 | 0.095 | 0 | -0.06 | 0.042 | -0.279 (active) | 0.048 | 0 | -0.065 | -0.042 | 0.01 | -0.142 | 0.031 | -0.033 | 0.026 | 0.043
7 | CTU1 (UniProt Q7Z7A3) | -0.052 | -0.117 | 0.026 | 0.045 | -0.017 | -0.057 | 0.065 | 0.055 | -0.098 | -0.233 (active) | 0.01 | -0.038 | -0.19 | -0.029 | -0.045 | -0.036 | -0.003 | 0.09 | 0.02 | -0.031
8 | ERLIN1 (UniProt O75477) | -0.01 | -0.025 | 0.07 | 0.018 | 0.01 | 0.057 | 0.003 | 0.016 | 0.095 | 0.116 | 0 | -0.072 | 0.023 | 0.029 | -0.06 | 0.028 | 0.072 | -0.004 | 0.105 | -0.024
